In the library only some 11% were active in any assay of this set; here they are far more common.
HEK cytotox: Cytotoxic Profiling in HEK 293 Cell Line of Diverse Libraries Using Quantitative High-Throughput Screening; AID 1345083, 2018; 6.6% of 94,000 active; Potency, µM (highest dose often 115 µM), for inactives: top-dose activity change, negative = cytotoxicity, actives largely listed as inhibitors; HEK 293 viability, ATP luminescence (CellTiter-Glo), 48-72 h; note: nearly all actives have a fitted effect of over 60% in size
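qHTS cytotoxicity; HEK 293, 250 cells/well; compound pinned; 48 or 72 hr, 37 degree Celsius, 5% CO2, 95% humidity; CellTiter-Glo, 10 min RT; luminescence (ATP).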
NPR1 antag: Natriuretic polypeptide receptor (hNpr1) antagonism - Primary qHTS | HEK293 hNpr1 GloSensor cGMP, ANP-stimulated luminescence | Potency, µM (top dose mostly 46.3 µM), for the others: top-dose activity change, negative = inhibition, hits mostly inhibitors | 1.6% of 76,000 active | AID 1347048, 2019; calls by dose curve; note: nearly all actives have a fitted effect of over 60% in size
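Compound pre-incubated 30 min at room temperature on GloSensor-loaded HEK293 cells stably carrying hNpr1 and the pGS-40F cGMP biosensor. Stimulation uses hNppA at 0.1 nM final; luminescence is taken at baseline and 20 min post-agonist.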
3T3 cytotox: Cytotoxic Profiling in NIH 3T3 Cell Line of Diverse Libraries Using Quantitative High-Throughput Screening; AID 1345082, 2018; Potency, µM (doses to about 96.7 µM), without a hit: at the top dose activity change, negative = cytotoxicity, most hits filed as inhibitors; NIH 3T3 viability, CellTiter-Glo ATP luminescence, 48-72 h; 4.3% of 94,000 active; note: nearly all actives have a fitted effect of over 55% in size
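Cells were seeded at 400 per well, treated with pin-transferred compound, and kept 48 or 72 hr at 37 °C before CellTiter-Glo addition and luminescence imaging of cellular ATP.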
Luciferase inh: Firefly luciferase inhibition profiling of diverse chemical library using quantitative high-throughput screening; purified P. pyralis luciferase, luminescence, biochemical; Potency, µM (titrated, usually from 115 µM), usual class: inhibitors; 2.5% of 76,000 active; AID 1347043, 2019; note: nearly all actives have a fitted effect of over 65% in size
Target sequence (P08659 whole entry, looked up): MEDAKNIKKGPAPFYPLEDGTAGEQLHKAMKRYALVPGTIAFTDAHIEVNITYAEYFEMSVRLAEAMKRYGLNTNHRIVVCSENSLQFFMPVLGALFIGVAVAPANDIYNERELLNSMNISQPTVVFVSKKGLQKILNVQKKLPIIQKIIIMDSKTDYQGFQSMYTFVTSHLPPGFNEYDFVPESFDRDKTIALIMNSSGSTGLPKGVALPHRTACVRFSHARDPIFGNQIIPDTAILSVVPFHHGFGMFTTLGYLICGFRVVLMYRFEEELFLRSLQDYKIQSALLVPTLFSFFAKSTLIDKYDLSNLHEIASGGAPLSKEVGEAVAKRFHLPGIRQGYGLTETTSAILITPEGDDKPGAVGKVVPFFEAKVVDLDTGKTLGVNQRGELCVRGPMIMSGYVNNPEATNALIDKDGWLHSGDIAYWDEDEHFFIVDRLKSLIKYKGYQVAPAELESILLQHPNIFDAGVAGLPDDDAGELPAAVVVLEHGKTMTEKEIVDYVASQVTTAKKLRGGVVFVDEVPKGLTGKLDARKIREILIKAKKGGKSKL
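Luminescence read by CCD imaging after purified firefly luciferase (10nM final) was added to substrate buffer holding 10uM D-luciferin and 10uM ATP, pH 7.5, pre-dosed with compound.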
* marks the source's active call; other numbers are inactive results; i = inactive; ? = inconclusive; · = not tested or not shown; ! = not active in a repeat; [ ] = dose if it differs, or a comment. Unless noted, calls come from the whole dose curve; as a rule, active = well fitted curve in the direction sought with a large enough effect; inconclusive = small, poorly fitted or top-dose-only effect, or another doubt; inactive = no such curve, though single readings can be large; an effect the other way counts as inactive or inconclusive. % is set by controls: 0 for no effect and ±100 for the full control effect; potency is the fitted concentration of half-maximal effect.

SMILES	HEK cytotox	NPR1 antag	3T3 cytotox	Luciferase inh
Cc1cc(C)cc(-c2ccc(CN3CCCC3C(=O)NCc3ccc(C(F)(F)F)cc3)cc2)c1 (stereo not given)	40µM*	·	35µM*	·
COc1ccccc1CN1CCc2nc(C(=O)N3CCOCC3)oc2CC1	100µM*	-6%[70.6 µM]	?	i
Cn1ncc2c(C(=O)NC3CCCCCC3)cc(C(C)(C)C)nc21	35µM*	·	?	·
O=C(COc1ccccc1)N1CC(c2noc(COc3ccccc3)n2)C1	?	-15%	?	i
CC(=O)N1CCC(N2CC[C@@H](CO)N(C)c3ncccc3C2)CC1	?	6%[70.6 µM]	45µM*	i
CCOc1ccc(CN2CCN(C/C=C/c3ccccc3OC)CC2CCO)cc1 (stereo not given)	20µM*	-14%	?	i
Cc1ccc2oc([C@H]3CCN(S(=O)(=O)c4ccc(F)cc4)C3)nc2c1	?	?	?	i
O=C(Nc1ccccc1)Nc1cnc2c(c1)CCC2	-7%	·	-28%	·
COc1ccc(-c2cn3c(n2)CO[C@@H](CNCc2ccccc2OC)C3)cc1	?	3%[70.6 µM]	?	?
O=C(C1CCCCC1)N1CCN2CCS(=O)(=O)N(C3CC3)C(=O)C2C1 (stereo not given)	-25%	·	-39%	·
CCOc1ccccc1CN1C[C@@H]2C(=O)N(Cc3ccc4c(c3)OCO4)C(=O)[C@@H]2C1	?	-2%	?	i
O=C(Nc1ccccc1Cl)C1CN(C2CCCC2)C(=O)N1 (stereo not given)	-23%[172 µM]	·	-25%[138 µM]	·
Cc1ccc(C(=O)N2CCC(N3C(=O)c4c(c(C)nn4-c4ccccc4)C3C3CC3)C2)cc1 (stereo not given)	25µM*	·	18µM*	·
O=[S+]([O-])(NC1CCN(Cc2cccc(-c3cccs3)c2)CC1)c1cccc(C(F)(F)F)c1	?	·	8.9µM*	·
CC(C)(C)c1ccc(-c2cc(C[C@H]3CNCC[C@H]3CC(=O)O)no2)cc1	?	2%[70.6 µM]	-28%[138 µM]	?
COc1cccc(-c2ccc(C(=O)N3CCC(N[S+](C)(=O)[O-])CC3)cc2)c1	?	·	-33%	·
COCCn1cc2c3c(cccc31)CN(C(=O)c1cc(F)ccc1Cl)CC2	?	-14%	-23%	i
CNC(=O)CCn1ncc2cc(OCc3ccccc3-c3ccsc3)ccc21	89µM*	0%[70.6 µM]	?	50µM*
CCN(CC)C(=O)c1coc(COc2ccc3c(c2)C(c2cccc(F)c2)N(C(=O)C(C)C)CC3)n1 (stereo not given)	?	-17%	?	i
O=C(c1cc(-c2ccccc2)c2nncn2n1)N1CCOCC1	3%[172 µM]	·	-6%[138 µM]	·
CCOc1ccccc1NC(=O)N1CCC(c2cc(-c3cccc(OC)c3)n[nH]2)CC1	?	-23%	35µM*	i
O=C(C1CC1)N1CCC(Oc2ccccc2)C1 (stereo not given)	-3%	-8%	-5%	i
CC(=O)Nc1cccc(-c2ccc3ncn(Cc4ccccn4)c(=O)c3n2)c1	?	-6%[70.6 µM]	-30%[138 µM]	i
CCS(=O)(=O)c1ncc(CN(C)Cc2ccc3nonc3c2)n1CCc1ccccc1	22µM*	-1%	-21%	i
O=C(Nc1ccccc1F)N1CC(Oc2ccc(-c3noc(-c4ccccc4)n3)cc2)C1	?	10µM*	-16%	?
SMILES	HEK cytotox	NPR1 antag	3T3 cytotox	Luciferase inh
O=C1NCc2ccccc2CC12CCN(Cc1ccc(F)cc1)C2 (stereo not given)	?	·	4%	·
Cc1ccc(C(=O)NCCNC(=O)c2cccc(-c3ncccc3C#N)c2)cc1	-18%	·	-15%	·
CNC(=O)c1cc(C2CC2)nc2c1c(C1CCCN(C(=O)Cc3ccc(OC)cc3)C1)nn2C (stereo not given)	-18%	·	-12%	·
COc1ccc(-c2ccc3ncc(Nc4ccc(CCO)cc4)n3n2)cn1	?	1%[70.6 µM]	?	i
Cc1ccc(-c2cc(-c3cccnc3)nc3c(C)noc23)c(C)c1	79µM*	0%[70.6 µM]	?	?
CN(C)c1ccc(C(=O)N2CCC(n3cc(-c4nc(-c5ccccc5)no4)nn3)C2)cc1 (stereo not given)	45µM*	0%	?	?
COc1cccc(C(=O)N2CCC(N(C)C3CCOCC3)CC2)c1	1%	-2%	-22%	i
O=C(CNC(=O)c1ccc(-c2cnc3ccccc3c2)cc1)NCCCc1ccccc1	?	·	-35%	·
CN(c1ccc(Cl)c(Cl)c1)C1CNC1	112µM*	·	100µM*	·
CCOc1cccc(CN2C[C@@H](Oc3ccccc3)C[C@@H]2C(=O)NC)c1	?	0%	-15%	i
CN1c2cc(C(=O)Nc3cccc(Cl)c3)ccc2C(=O)N2CCCCC21 (stereo not given)	?	-12%	?	14µM*
COc1ccc(-c2cnc3[nH]cc(CC(=O)NCCc4ccccn4)c3c2)cc1	-23%[172 µM]	3%[70.6 µM]	?	i
COc1ccc(NC(=O)c2ccc3c(c2)N(C)C2CCCN2C3=O)cc1OC (stereo not given)	?	0%	-29%	i
CCOC(=O)C1=C(C)N=C2SC=C(CC(=O)N3CCC(C)CC3)N2C1c1ccccc1F (stereo not given)	40µM*	-16%	?	i
CCc1ccc(NC(=O)Cn2c(=O)c(-c3noc(CC)n3)c3n(c2=O)CCCC3)cc1	?	1%	?	i
CC1(c2ccccc2)N(Cc2ccc(O)cc2)C(=O)OC12CCN(C(=O)Cc1ccccc1)CC2 (stereo not given)	?	1%	?	i
COc1ccc(-c2noc([C@@H]3CCCN3C(=O)c3cc(Cl)ccc3OC)n2)cc1	25µM*	-3%	?	i
Cc1noc(C)c1[S+](=O)([O-])N1CCC(C(=O)N2CCC(N3CCCC3=O)CC2)CC1	-14%	·	-21%	·
CCOC(=O)[C@H]1C[C@]2(CCCCN(CCOC)C2=O)N(C(=O)C2CCCC2)[C@H]1c1ccco1	?	·	-9%	·
O=C(NC1CCN(c2nccc(Nc3ccccc3Cl)n2)CC1)c1ccccc1	40µM*	·	?	·
O=C(NCc1ccccn1)c1nc2sccn2c1-c1ccccc1	-23%[172 µM]	·	?	·
CSc1cccc(NC(=O)C2CCN(C(=O)c3ncn4c3COC(c3ccc(F)cc3)C4)CC2)c1 (stereo not given)	-29%	?	-9%	?
CCCN(CC1CC1)C(=O)c1ccc2c(c1)C(O)CCCCCN2CCOC (stereo not given)	79µM*	-10%	?	i
COc1ccc(NC(=O)c2c(OC)cc(=O)n3c2CCCC3)c(OC)c1	-2%	-12%	-12%	i
COc1ccc(N2CCN(c3nc(C(=O)NCC4CCCCC4)cs3)CC2)cc1	-26%	-15%	-10%	i
CCc1nc2c(c(-c3ccc(Cl)cc3)n1)CN(S(=O)(=O)c1ccccc1)CC2	5%	2%	20µM*!	i
Cc1cccc(N2Cc3c(NCCCc4ccccc4)ncnc3N(C)CC2=O)c1	?	·	45µM*	·

Screening results as filed in PubChem.
